We go through twelve molecules from PubChem BioAssay (NCI).

About 83,000 compounds went through this panel and 20% of them were active in at least one assay; those are over-represented in the sample as a whole.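 Plates (96-well) were seeded with cells, treated with compound at one concentration, and incubated for 48 hours before percent growth was determined.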 Values without a mark were called inactive. Activity calls are given as the source filed them. Rule for the calls: active = growth percent below 10; inactive = the rest.

For the first test, the system named is NCI-H522 lung. Briefly: NCI-60 one-dose screen, 48 h (100 = growth as untreated, 0 = no growth, -100 = all killed). As to conditions: 10 µM unless noted.
In the case of `C[C@]12CCc3sc(-c4ccccc4O)nc3C1=CC[C@@H]1[C@@H]2CC[C@]2(C)C(=O)CC[C@@H]12`, the growth was 99.3%.
For `CC[C@H](C)[C@H](NC(=O)[C@H]1CCCCN1C)C(=O)N(C)[C@H](CC(=O)c1nc(C(=O)N[C@@H](Cc2ccccc2)C[C@H](C)C(=O)O)cs1)C(C)C`, the growth was -9.54% (active).
As for `COc1cccc(/C=C/[N+](=O)[O-])c1`, the growth was 63.2%.
Same read-out and setting: for `O=C1CC2(CC3(Cl)C(Cl)=C(Cl)C2(Cl)C3(Cl)Cl)C(=O)O1` (configuration not stated) the value was 102%; for `CC12CCC3C(CCC4=CC(=O)CCC43CF)C1CCC2=O` (configuration not stated), 87.3%.
For the molecule `Nc1ccc(-c2nc3cc(F)ccc3[se]2)cc1F`, the growth was 64.2%.

For a further test, the system named is A549/ATCC NSCLC. Described as above. Conditions: 10 µM unless noted.
For the molecule `COc1cc2c(=O)n(C3CCCCCCC3)c3c4cc[nH]c4ncc3c2cc1OC`, the growth is 25.4%.
In the case of `C1CCC([PH+](C2CCCCC2)C2CCCCC2[PH+](C2CCCCC2)C2CCCCC2)CC1.[Au].[CH-]1CCCCC1CC1CCCC[N-]1` (configuration not stated), the growth was -44.4% (active).
Same read-out and setting: next, `CCCCN1CCCC[C@@H]1C(=O)N[C@H](C(=O)N(C)[C@H](C[C@@H](OC(C)=O)c1nc(C(=O)NC2CCC(C(=O)OC)CC2)cs1)C(C)C)C(C)C` (some centres not stated): 24.2%; `CS(=O)(=O)CCN1CC2CCCC(C2)C1`: 99.9%.
Same read-out and setting: next, `COC(=O)[C@@H](C)C[C@H](Cc1ccccc1)NC(=O)c1nc([C@@H](C[C@H](C(C)C)N(C)C(=O)[C@@H](NC(=O)[C@H]2CCCCN2C)C(C)C)OC(C)=O)sc1C(C)C`: 2.6% (active); `C=CC[Se]C(=O)c1ccccc1OC(C)=O`: 0.797% (active).
